Measurements from PubChem BioAssay (Tox21).
Inconclusive results are not listed. Where a call stands in place of a potency, no number is given. Unmarked numbers belong to inactive results. Activity calls are given as the source filed them. Calls come from the whole dose curve; as a rule, active = well fitted inhibition curve with a large enough effect in the signal ratio in the repeat runs (not every such curve was filed as active); inconclusive = weak or mixed curves, or effect the other way; inactive = flat fitted curve, though single readings scatter; the % refers to the signal ratio.

test: cAMP Responsive Elements (CRE) small molecule antagonists, cell-based qHTS assay (AID 1963591); conditions: CRE-bla HEK293T, beta-lactamase FRET ratio; series mostly up to 92.4 µM
Description: U.S. Tox21 Program National Center for Advancing Translational Sciences [NCATS] Division of Preclinical Innovation [DPI] U.S. Environmental Protection Agency [EPA] National Institutes of Environmental Health Sciences [NIEHS] National Toxicology Program [NTP] U.S. Food and Drug Administration [FDA] Tox21 Assay Overview: CREB (cyclic-AMP Responsive Element Binding Protein) is a cellular transcription factor. It binds to certain DNA sequences called cAMP Responsive Elements (CRE) and regulates the transcription of the genes. […] This cell line can be used to find agonists/antagonists of the cyclic AMP signaling pathway. The activation of the report gene under culture conditions can be detected by fluorescence intensity. This cell line has been used to screen the Tox21 10K compound library to […].
Tox21 Assay Protocol Summary: CRE-bla Hek 293T cells were suspended in assay medium (DMEM containing 10% dialyzed FBS, 0.1 mM NEAA, 1 mM sodium pyruvate and 25 mM HEPES) and dispensed at 2,000 cells/4 uL /well into 1536-well black wall/clear bottom plates using a Multidrop Combi (ThermoFisher Scientific, Waltham, MA) dispenser. After the assay plates were incubated at 37 C/5% CO2 for 18 hrs, 23 nL of compounds dissolved in DMSO, positive controls or DMSO only was transferred to the assay plate by a pintool workstation (Kalypsys, San Diego, CA), followed by addition of 1 […] uL of 1.25uM NKH477 (0.25 uM as final concentration) in assay medium using a Flying Reagent Dispenser (Aurora Discovery, San Diego, CA). The plates were incubated at 37 C and 5% CO2 for 3 hrs. Then 1 uL of LiveBLAzer B/G FRET substrate (Invitrogen, Carlsbad, CA) was added to each well using Bioraptr Flying Reagent Dispenser (FRD, Aurora Discovery, San Diego, CA). The plates were incubated at room temperature for 2 h.
Potency is the fitted concentration of half-maximal effect.

Structure (SMILES)	Potency	activity change, negative = inhibition
CC(C)c1ccccc1N	inactive	
c1ccc2sc(SN(C3CCCCC3)C3CCCCC3)nc2c1	inactive	
NS(=O)(=O)c1cc2c(cc1Cl)NC(CSCc1ccccc1)=NS2(=O)=O	inactive	
O=C(Cl)c1c(Cl)cccc1Cl	inactive	
O=C(C(=O)c1ccc(Br)cc1)c1ccc(Br)cc1		-9.38% [at 18.9 µM]
COC(=O)C1=C(C)NC(COC(N)=O)=C(C(=O)OC(C)C)C1c1cccc(Cl)c1Cl (stereo not given)	inactive	
C/C(=C\c1ccc(C(=O)O)cc1)c1ccc2c(c1)C(C)(C)CCC2(C)C	inactive	
CCN(CC)c1cccc(O)c1	inactive	
CC(C)CO	inactive	
Cn1c(=O)c2c(ncn2CC2OCCO2)n(C)c1=O	inactive	
Nc1ccc(N)c2ccccc12	inactive	
O=S(=O)(O)c1cc(S(=O)(=O)O)c2c(N=Nc3ccccc3)c(O)ccc2c1	inactive	
CC(N=C(NC#N)Nc1ccncc1)C(C)(C)C (stereo not given)	inactive	
CC(C)O	inactive	
NCCCC(O)(P(=O)(O)O)P(=O)(O)O	inactive	
Cc1ccc(Cl)c(N)c1Cl	inactive	
CC(=O)[O][Al]	inactive	
CCO/C=C1\N=C(c2ccccc2)OC1=O	inactive	
CCCC(=O)OC(C)(C)Cc1ccccc1	inactive	
NC(=O)c1ccccc1C(N)=O	inactive	

Structure (SMILES)	Potency	activity change, negative = inhibition
CN(C)CCOC(c1ccccc1)c1ccccc1	inactive	
CN(C)CCOC(c1ccccc1)c1ccccc1 (tested in a mixture with another compound)	inactive	
CC(C)(C)Cl	inactive	
C/C=C1\[C@H]2C=C(C)C[C@]1(N)c1ccc(=O)[nH]c1C2	inactive	
CCCCCOC(=O)Nc1nc(=O)n([C@@H]2O[C@H](C)[C@@H](O)[C@H]2O)cc1F	inactive	
c1ccc2sc(SSc3nc4ccccc4s3)nc2c1		0.327% [at 18.9 µM]
CCCCOC(=O)CCC(C)=O	inactive	
Cc1ccc2ccc3cccc4ccc1c2c34	inactive	
Nc1ccc(/C=C/c2ccc(N)cc2S(=O)(=O)O)c(S(=O)(=O)O)c1		-10.6% [at 0.349 µM]
O=Cc1ccccc1Cl	inactive	
COc1cccc2sc(N)nc12	inactive	
CC(=O)Nc1cccc(N)c1	inactive	
Fc1ccc(C(c2ccc(F)cc2)N2CCNCC2)cc1	inactive	
CC(C)C=O	inactive	
c1ccc2sc(SN3CCOCC3)nc2c1	inactive	
C=C(C)C(=O)OC	inactive	
CC1=CC(=C(c2ccc(N)cc2)c2ccc(N)cc2)C=CC1=N		-12.2% [at 8.39 µM]
O=C(Oc1cccc2cccnc12)c1ccccc1	23.7 µM (active)	
CCC(C)COC(C)=O (stereo not given)	inactive	
CCOC(=O)/C=C(C)/C=C/C=C(C)/C=C/c1c(C)cc(OC)c(C)c1C	inactive	
